Test system: U-2932
Assay: growth inhibition by drug alone (1 - RLU/untreated control) (fraction); higher = stronger inhibition
Conditions: 177Lu-lilotomab satetraxetan 0 ug/ml
Description: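 U-2932 ABC-DLBCL cells were pretreated or not for 18 h with 1 ug/ml 177Lu-lilotomab satetraxetan (600 MBq/mg), washed and seeded (3000 cells/well) on 384-well plates pre-printed with the Selleck Cambridge Cancer Compound library. Viability was read by RealTime-Glo luminescence on days 3-6 after seeding. Effect = 1 - RLU/mean RLU of the 48 untreated no-drug control wells per plate; Bliss score = (M-E)/(1-Fa), with E the expected Bliss-additive effect.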

SMILES | growth inhibition by drug alone (10 nM, time (day): 3) | growth inhibition by drug alone (10 nM, time (day): 4) | growth inhibition by drug alone (10 nM, time (day): 5) | growth inhibition by drug alone (10 nM, time (day): 6) | growth inhibition by drug alone (1000 nM, time (day): 3) | growth inhibition by drug alone (1000 nM, time (day): 4) | growth inhibition by drug alone (1000 nM, time (day): 5) | growth inhibition by drug alone (1000 nM, time (day): 6)
Cc1ccc(F)c(NC(=O)Nc2ccc(-c3cccc4[nH]nc(N)c34)cc2)c1 [Linifanib (ABT-869)] | 0.0297 | 0.0175 | -0.00657 | 0.043 | 0.133 | 0.146 | 0.103 | 0.0811
Cc1[nH]c2ccccc2c1CCNCc1ccc(/C=C/C(=O)NO)cc1 [Panobinostat] | 0.545 | 0.448 | 0.353 | 0.31 | 0.98 | 0.982 | 0.982 | 0.983
COc1cc(Nc2ncc(F)c(Nc3ccc4c(n3)N(COP(=O)(O)O)C(=O)C(C)(C)O4)n2)cc(OC)c1OC | -0.000834 | -0.000602 | 0.00162 | 0.0946 | 0.00804 | -0.00449 | -0.047 | -0.0248
O=c1cc(-c2cccc3c2Sc2ccccc2S3)oc(N2CCOCC2)c1 | -0.0795 | -0.0657 | -0.0216 | 0.0484 | -0.0815 | -0.0342 | -0.0721 | -0.125
Nc1nc(Nc2ccc(S(N)(=O)=O)cc2)nn1C(=O)c1c(F)cccc1F | 0.0686 | 0.0712 | 0.0243 | -0.028 | 0.297 | 0.39 | 0.398 | 0.477
